Reference: PubChem BioAssay AID2330 (Broad Institute, 2010)
Hit rate of the full screen: of about 37,000 compounds, about 2,800 (7.6%) were called active. Roughly 1% stayed inconclusive and do not appear here. No stated cut-off is given here; in the data, active means inhibition above about 80%; inconclusive means no clear call, values can overlap the other calls; inactive means below that. The list comes from a sample in which actives are over-represented; it also holds similar structures and randomly drawn compounds.

Test: NOMO-1 AML cell viability reduction, primary screen, STK33 inhibitor project, CellTiter-Glo luminescence (AID 2330)
Settings: NOMO-1 AML viability, 72 h, stronger effect = higher value, concentration not given here
With CCCn1c2ccccc2c2nnc(SCC(=O)Nc3cccc4ccccc34)nc21 the inhibition was 9.77% (inactive).
In the case of CC(Sc1nc2ccccc2[nH]1)c1nc2ccccc2[nH]1 (stereo unspecified), the inhibition is reported as 4.08% (inactive).
With COc1ccc(NC(=O)N(C)C[C@@H]2Oc3ccc(NC(=O)CCCN(C)C)cc3CC(=O)N([C@H](C)CO)C[C@H]2C)cc1 the inhibition was -16.5% (inactive).
In the case of O=C(CC(C(=O)O)N1CCNCC1)Nc1cccc(Cl)c1 (stereo unspecified), the inhibition is reported as 9.13% (inactive).
For C[C@@H]1CCCCO[C@H](CN(C)Cc2ccccc2)[C@@H](C)CN([C@H](C)CO)C(=O)c2cc(NS(=O)(=O)c3ccc(Cl)cc3)ccc2O1, the inhibition was 40.5% (inactive).
For C[C@H]1CN([C@@H](C)CO)C(=O)Cc2cc(NS(=O)(=O)c3ccccc3)ccc2O[C@H]1CN(C)Cc1ccc(C(=O)Nc2ccccc2N)cc1, the inhibition was 141% (active).
For COc1ccc(NC(=O)N(C)C[C@@H]2Oc3c(NC(=O)NC4CCCCC4)cccc3C(=O)N([C@H](C)CO)C[C@H]2C)cc1, the inhibition was -1.16% (inactive).
For C[C@@H]1CN([C@@H](C)CO)C(=O)c2cc(NC(=O)Cc3ccccc3)ccc2O[C@@H]1CN(C)Cc1ccc(Oc2ccccc2)cc1, the inhibition was 112% (active).
With COc1ccc(OC)c(NC(=O)c2cnn(-c3ccccc3Cl)c2NC(=O)c2ccco2)c1 the inhibition was 21.2% (inactive).
In the case of C[C@H](CO)N1C[C@H](C)[C@@H](CN(C)C(=O)Nc2ccc3c(c2)OCO3)Oc2c(cccc2N(C)C)C1=O, the inhibition is reported as 13.3% (inactive).
With COc1ccc(C[C@H]2COC(=O)[C@@H]2Cc2ccc(O[C@@H]3O[C@H](CO)[C@@H](O)[C@H](O)[C@H]3O)c(OC)c2)cc1OC the inhibition was 88.7% (active).
With C[C@@H]1CN([C@H](C)CO)C(=O)c2cc(NC(=O)Cc3cn(C)c4ccccc34)ccc2O[C@H]1CN(C)S(C)(=O)=O the inhibition was 15.5% (inactive).
With C[C@H](CO)N1C[C@H](C)[C@@H](CN(C)C(=O)Nc2ccccc2)Oc2ccc(N(C)C)cc2C1=O the inhibition was 14.4% (inactive).
In the case of CC(C)CC(C(=O)Nc1cccc([N+](=O)[O-])c1)N1C(=O)c2ccccc2C1=O (stereo unspecified), the inhibition is reported as 26.9% (inactive).
For O=C1Cc2ccc(F)cc2CC1C1=Cc2ccc(F)cc2CC1 (stereo unspecified), the inhibition was 114% (active).
In the case of COc1cccc2cc(C(=O)C3C(=O)C(=O)N(CCN4CCOCC4)C3c3ccc(F)cc3)oc12 (stereo unspecified), the inhibition is reported as -8.3% (inactive).
For Cc1ccc(S(=O)(=O)N(C)C[C@@H]2Oc3ccc(NC(=O)Cn4cnnn4)cc3CC(=O)N([C@H](C)CO)C[C@H]2C)cc1, the inhibition was -11.1% (inactive).
With COc1ccc2nc(SCC(=O)Nc3ccc(I)cc3)[nH]c2c1 the inhibition was 6.89% (inactive).
For Cc1ccc(C)c(OCC(=O)Nc2ccccc2C#N)c1, the inhibition was 15.4% (inactive).
For C[C@H](CO)N1C[C@H](C)[C@H](CN(C)Cc2ccc3c(c2)OCO3)Oc2c(NS(=O)(=O)c3ccccc3)cccc2C1=O, the inhibition was -8.2% (inactive).
In the case of CC[C@H]1CN2CCc3cc(OC)c(OC)cc3[C@@H]2C[C@@H]1C[C@H]1NCCc2cc(OC)c(OC)cc21, the inhibition is reported as 144% (active).
